In PubChem BioAssay AID2314 (National Center for Advancing Translational Sciences (NCATS), 2010) one finds max response data, which are given here for 58 molecules.

Molecules are shown by their SMILES. The whole screen tested about 300,000 compounds, of which about 37,000 (12%) were called active. No stated cut-off is given here; in the data, active means max response mostly above about 13% (no sharp cut-off); inactive means mostly below about 14%. This excerpt belongs to a sample that is enriched for actives.

The assay in a line: Cycloheximide Counterscreen for Small Molecule Inhibitors of Shiga Toxin. Further: read at 38.3 µM for the half of the compounds with a filed dose; 0% is about no effect. The note with it: cell reporter, cycloheximide protein synthesis inhibition counterscreen; hits give high values. In general terms: A counterscreen serves to expose hits that act by an unwanted route or on another target.
For the molecule `COc1ccc(N2C(=O)CC(Sc3n[nH]c(-c4ccc(C)cc4)n3)C2=O)cc1` (stereo not drawn), the max response was -1.55% (inactive). The same measure for `Cc1nc(COc2cc3oc(=O)cc(C)c3cc2Cl)cs1`: 5.56% (inactive); for `COC(=O)Nc1ccc(S(=O)(=O)Nc2cc(OC)nc(OC)n2)cc1`: 8.38% (inactive); for `O=C(COC(=O)c1ccc(Cl)nc1)NCc1ccc2c(c1)OCO2`: -4.58% (inactive). Then `COc1ccc(OCCCC(=O)NCCc2ccccc2)cc1`, with -2.28% (inactive); and `CCc1nnc(NC(=O)CSc2nnnn2-c2cccc(C(C)=O)c2)s1`, with -0.713% (inactive). The same measure for `CC(=O)N1CCOc2ccc(S(=O)(=O)N3CCN(c4cccc(C(F)(F)F)c4)CC3)cc21`: -4.21% (inactive); for `Cc1cc2nc(-c3ccc(NC(=O)c4cccnc4)cc3)oc2cc1C`: 32.1% (active). In the case of `O=C(CS(=O)(=O)c1cn(Cc2ccc(Cl)cc2)c2ccccc12)N1CCOCC1`, the max response is -4.25% (inactive). In the case of `Cc1ccc(NC(=O)CN2CCc3ccccc3C2)cc1C`, the max response was 18% (inactive). The same measure for `COc1ccc(C(CC(=O)c2ccccc2)S(=O)(=O)c2ccccc2)cc1` (stereo not drawn): 30% (active); for `CC(C)c1ccc(OCC(=O)N2CCCN(C)CC2)cc1`: 14.8% (inactive); for `Cc1ccc(C)c(NC(=O)C2Cc3ccccc3CN2C(=O)OCc2ccccc2)c1` (stereo not drawn): -3.28% (inactive). On to `COc1cc2c(C(=O)O)c(C)n(C)c2c2ccccc12`, for which the max response was -4.45% (inactive). As to `Cc1cc(C)c(S(=O)(=O)N2CCOCC2)cc1C`, the max response was 1.22% (inactive). As to `O=C(CN1C(=O)/C(=C\c2ccccc2F)SC1=S)Nc1nc2ccccc2s1`, the max response was 47.4% (active).

As for `O=C(/C=C/Nc1ccccc1OC(F)(F)F)C(F)(F)F`, the max response was -2.95% (inactive). Then `COc1ccc(N2C(=O)C(CC(=O)Nc3ccc(F)cc3)N(CCc3cccs3)C2=O)cc1` (stereo not drawn), with 8.62% (inactive); and `CCc1ccccc1NC(=O)CSc1nnc([C@@H](NC(=O)OC(C)(C)C)C(C)CC)o1` (stereo partly drawn), with -3.76% (inactive); and `Cc1ccccc1CSc1nnc(-c2ccccc2)c(=O)[nH]1`, with 18.4% (inactive).

Turning to `CCNS(=O)(=O)c1ccc(CCC(=O)N2CCN(c3ccc(OC)cc3)CC2)cc1`, the max response was 2.4% (inactive). In the case of `CCOC(CNC(=O)C1CCN(S(=O)(=O)c2ccc3nc4c(c(C(=O)O)c3c2)CC(C)CC4)CC1)OCC` (stereo not drawn), the max response was -3.45% (inactive). The same measure for `CCN(CC)S(=O)(=O)c1cccc(C(=O)NCC(=O)OCC(=O)NCc2ccccc2)c1`: -1.61% (inactive); for `O=C(Nc1ccc(O)cc1)c1ccc(NC(=O)c2ccco2)cc1`: 31.9% (active); for `COc1cccc(CN(C)C(=O)CC23CC4CC(CC(C4)C2)C3)c1OC`: -3.61% (inactive).

On to `CCCCNC(=O)CCn1nc(-c2ccc(Cl)cc2)ccc1=O`, for which the max response was -0.835% (inactive). Regarding `COc1ccc(-c2c(C(C)=O)c(C)nc3sc4c(=O)n(-c5ccc(C)cc5)nnc4c23)cc1`, the max response is -1.79% (inactive). For `COc1ccc(C(=O)C2CCCN(C(=O)c3cc(C)on3)C2)cc1F` (stereo not drawn), the max response was 1.02% (inactive). For the molecule `CCOC(=O)CSc1nnc(NC(=O)c2cccc(S(=O)(=O)N3CCCC3)c2)s1`, the max response was -1.74% (inactive). As to `CCc1cc(CNC(=O)CC2C(=O)NCCN2Cc2ccccc2C(F)(F)F)on1` (stereo not drawn), the max response was -1.48% (inactive). For `O=C(Nc1ccccc1)/C(=C\c1ccco1)NC(=O)c1ccco1`, the max response is 25.7% (inactive). On to `O=C(NCCCN1CCCCC1)C1CC(=O)N(CCc2ccccc2)C1` (stereo not drawn), for which the max response was 3.29% (inactive). The same measure for `O=C(Nc1ccc(-n2cccn2)cc1)C1CCN(Cc2ccsc2)CC1`: 1.46% (inactive). The same measure for `O=[N+]([O-])c1ccc2[nH]c3c(c2c1)CCCC3O` (stereo not drawn): -4.82% (inactive); for `CSc1ccccc1C(=O)Nc1cccc(C(C)=O)c1`: 11.9% (inactive). `CCN(CC)S(=O)(=O)c1ccc2nc(COC(=O)c3n[nH]c4ccccc34)[nH]c2c1`: the max response is -0.99% (inactive).

As to `CC(=O)Oc1cccc(N2C(=O)CC(Nc3ccc(N4CCOCC4)cc3)C2=O)c1` (stereo not drawn), the max response was 49% (active). Then `O=C(NCCc1ccccc1)c1ccc2c(c1)N(Cc1ccccc1)CCS2`, with 38.6% (active); and `Cc1ncc(CC(=O)n2cc(C(=O)c3cc(Cl)ccc3O)cn2)s1`, with 11.2% (inactive). The same measure for `O=C(NCc1cccs1)c1ccc2c(c1)ncn2C1CCCC1`: 31.8% (active); for `CONc1nc2nonc2nc1NOC`: -2.64% (inactive). As to `CN1CCN(c2cc3c(cc2F)c(=O)c(C(=O)O)cn3CCF)CC1`, the max response was -3.38% (inactive). For the molecule `Cc1[nH]c2ccccc2c1C(=O)COC(=O)c1c(-c2ccccc2)noc1C`, the max response is -1.13% (inactive).

As for `O=C(c1cnn2ccccc12)N1CCc2ccccc21`, the max response is 66.5% (active). Turning to `Cc1ccn2c(c1)nc(=O)c1cc(S(=O)(=O)N3CCC(C)CC3)ccc12`, the max response was -3.62% (inactive). The same measure for `CC(C)N(C(=O)CSc1nc(COc2ccccc2)nc2ccccc12)C(C)C`: 9.79% (inactive); for `CC1(C)CC(CCC(=O)Nc2ccccc2Cl)C(=O)O1` (stereo not drawn): 5.32% (inactive); for `CN(C)Cc1c(O)ccc2occ(C(O)c3ccccc3)c12` (stereo not drawn): 17.6% (active). Take `COC(=O)c1nn(-c2cccc(Cl)c2)ccc1=O`: the max response is 4.96% (inactive). For the molecule `O=C(Nc1ccccc1N1CCN(C(=O)c2ccccc2)CC1)c1ccco1`, the max response was -3.96% (inactive). The same measure for `Cc1c(OC(C)C(=O)N[C@@H](Cc2ccccc2)C(=O)O)ccc2c3c(c(=O)oc12)CCCC3` (stereo partly drawn): -2.81% (inactive); for `CCOc1ccccc1N1CCN(C(=O)COc2ccc3c(C)cc(=O)oc3c2)CC1`: -3.54% (inactive); for `Cc1c(CCO)c(=O)[nH]n1C(=O)c1c(F)cccc1F`: 17% (inactive). Turning to `O=C(NCCSc1ccccc1)c1ccco1`, the max response is 81.7% (active). The same measure for `COc1ccc(Cn2c(=S)[nH]c3cc(C(=O)N4CCCCC4)ccc3c2=O)cc1`: -3.34% (inactive).

On to `COc1ccc(C(CNC(=O)COc2ccc([N+](=O)[O-])cc2)N2CCCCC2)cc1` (stereo not drawn), for which the max response was -2.15% (inactive). The same measure for `CCN(CC)C(=O)CSc1nc2ccccc2o1`: 21.2% (active); for `CNC(=O)[C@]1(C(F)(F)F)C[C@H](CCc2ccccc2)CCCO1`: 3.47% (inactive).
